Measurements taken from PubChem BioAssay (Tox21).
Inconclusive results are not listed. Active and inactive are the calls of the source. Calls follow the shape of the dose curve; as a rule, active = well fitted curve in the direction sought with a large enough effect in the repeat runs; inconclusive = weak or mixed curves; inactive = no such curve, though single readings can be large; an effect the other way counts as inactive or inconclusive.

Tests used:
[1] = qHTS RealTime-Glo MT Cell Viability Assay in HEK293 cells - 0 hour (AID 1224880); also: top concentration of the series differs between compounds; nearly all actives have a fitted effect of over 45% in size
Method in brief: (§1)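 600 HEK293 cells per well, dispensed already mixed with RealTime-Glo MT reagents. Compound dosing came 5 h later. The same wells were read for luminescence at 0, 8, 16, 24, 32 and 40 h of exposure at 37 C.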

[2] = A CellTox Green Cytotoxicity Assay to monitor cytotoxicity in HEK293 cells - 32 hour (AID 1224881); also: nearly all actives have a fitted effect of over 40% in size; also: potency is read from the fitted curve at half-maximal effect
Method in brief: (§2)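 Dead-cell fluorescence measured kinetically: asymmetric cyanine dye, HEK293, 600 cells/well, 5 h settle, 23 nL cpd/DMSO, 37 C, reads 0–40 h every 8 h.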

[3] = A CellTox Green Cytotoxicity Assay to monitor cytotoxicity in HepG2 cells - 0 hour (AID 1224882); also: nearly all actives have a fitted effect of over 35% in size; also: potency is read from the fitted curve at half-maximal effect
Method in brief: (§3)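 First, HepG2 cells (600/well) mixed with reagent were plated; second, after 5 h at 37 C they received compounds via pintool; third, fluorescence was measured at 0 h through 40 h at 8 h intervals.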

[4] = A CellTox Green Cytotoxicity Assay to monitor cytotoxicity in HepG2 cells - 32 hour (AID 1224883); also: nearly all actives have a fitted effect of over 50% in size; also: potency is read from the fitted curve at half-maximal effect
Method in brief: as §3

[5] = A CellTox Green Cytotoxicity Assay to monitor cytotoxicity in HEK293 cells - 8 hour (AID 1224884); also: nearly all actives have a fitted effect of over 35% in size; also: potency is read from the fitted curve at half-maximal effect
Method in brief: as §2

[6] = qHTS RealTime-Glo MT Cell Viability Assay in HepG2 cells - 16 hour (AID 1224885); also: nearly all actives have a fitted effect of over 50% in size
Method in brief: (§4)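 HepG2 cells (600/well) were dispensed with RealTime-Glo reagents, incubated 5 h at 37 °C, then treated with compounds in DMSO for up to 40 h. Nonlytic NanoLuc luminescence reflecting viable cells was read at each stated time point.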

[7] = qHTS RealTime-Glo MT Cell Viability Assay in HEK293 cells - 24 hour (AID 1224886); also: nearly all actives have a fitted effect of over 50% in size; also: potency is read from the fitted curve at half-maximal effect; as to activity change, negative = cytotoxicity: top concentration of the series differs between compounds
Method in brief: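 HEK293 cells seeded with NanoLuc/prosubstrate reagent, rested 5 h at 37 C, then dosed and kept at 37 C up to 40 h. Nonlytic real-time luminescence from viable cells read at 0, 8, 16, 24, 32 and 40 h.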

[8] = qHTS RealTime-Glo MT Cell Viability Assay in HEK293 cells - 8 hour (AID 1224887); also: nearly all actives have a fitted effect of over 50% in size; also: potency is read from the fitted curve at half-maximal effect; as to activity change, negative = cytotoxicity: top concentration of the series differs between compounds
Method in brief: as §1

[9] = A CellTox Green Cytotoxicity Assay to monitor cytotoxicity in HEK293 cells - 16 hour (AID 1224888); also: nearly all actives have a fitted effect of over 35% in size; also: potency is read from the fitted curve at half-maximal effect
Method in brief: as §2

[10] = qHTS RealTime-Glo MT Cell Viability Assay in HepG2 cells - 0 hour (AID 1224889); also: nearly all actives have a fitted effect of over 50% in size
Method in brief: as §4
% is scaled to controls: 0 for no effect and ±100 for the full control effect.

COC[C@H](c1ccc(C(F)(F)F)cc1)N1CCN(C2(C)CCN(C(=O)c3c(C)ncnc3C)CC2)C[C@H]1C
inactive: outcome [1] | Potency [2] | Potency [3] | Potency [4] | Potency [5] | outcome [6] | Potency [7] | Potency [8] | Potency [9]

CO[Si](CCCNCCC[Si](OC)(OC)OC)(OC)OC
inactive: outcome [1] | Potency [2] | Potency [3] | Potency [4] | Potency [5] | outcome [6] | Potency [7] | Potency [8] | Potency [9]

C=C[Si](OC)(OC)OC
inactive: outcome [1] | Potency [2] | Potency [3] | Potency [4] | Potency [5] | outcome [6] | Potency [7] | Potency [8] | Potency [9] | Potency [10]

CC(C)N1C(=O)c2ccccc2C1=O
inactive: outcome [1] | Potency [2] | Potency [3] | Potency [4] | Potency [5] | outcome [6] | Potency [7] | Potency [8] | Potency [9] | Potency [10]

OCC(O)[C@@H](O)[C@H](O)[C@H](O)CO[C@H]1O[C@H](CO)[C@@H](O)[C@H](O)[C@H]1O (stereo partly specified)
inactive: outcome [1] | Potency [2] | Potency [3] | Potency [4] | Potency [5] | outcome [6] | Potency [7] | Potency [8] | Potency [9] | Potency [10]

CCCCC1CCCCC(=O)O1 (stereo unspecified)
inactive: outcome [1] | Potency [2] | Potency [3] | Potency [4] | Potency [5] | outcome [6] | Potency [7] | Potency [8] | Potency [9]

N#CCc1ccccc1[N+](=O)[O-]
inactive: outcome [1] | Potency [2] | Potency [3] | Potency [4] | Potency [5] | outcome [6] | Potency [7] | Potency [8] | Potency [9] | Potency [10]

CC1=CC(=O)CCC1
inactive: outcome [1] | Potency [2] | Potency [3] | Potency [4] | Potency [5] | outcome [6] | Potency [7] | Potency [8] | Potency [9] | Potency [10]

OCCN1C[C@H](O)[C@@H](O)[C@H](O)[C@H]1CO
inactive: outcome [1] | Potency [2] | Potency [3] | Potency [4] | Potency [5] | outcome [6] | Potency [7] | Potency [8] | Potency [9]

CN(C)CCOC(c1ccc(Cl)cc1)c1ccccn1 (stereo unspecified)
inactive: outcome [1] | Potency [2] | Potency [3] | Potency [4] | Potency [5] | outcome [6] | Potency [7] | Potency [8] | Potency [9] | Potency [10]

CC(C=O)Cc1ccc(C(C)C)cc1 (stereo unspecified)
inactive: outcome [1] | Potency [2] | Potency [3] | Potency [4] | Potency [5] | outcome [6] | Potency [7] | Potency [8] | Potency [9]

Cc1cc(C)c(NC(=O)CN(CC(=O)O)CC(=O)O)c(C)c1Br
inactive: outcome [1] | Potency [2] | Potency [3] | Potency [4] | Potency [5] | outcome [6] | Potency [7] | Potency [8] | Potency [9]

O=C(O)C(O)[C@H](O)[C@@H](O)[C@H](O)[C@H](O)CO (stereo partly specified)
inactive: outcome [1] | Potency [2] | Potency [3] | Potency [4] | Potency [5] | outcome [6] | Potency [7] | Potency [8] | Potency [9]

CCCCCCCCCCCCCCCCCC(=O)OCCCCCCCCCCCCCC(C)C
inactive: outcome [1] | Potency [2] | Potency [3] | Potency [4] | Potency [5] | outcome [6] | Potency [7] | Potency [8] | Potency [9]

Nc1ccn(C2CO[C@H](CO)O2)c(=O)n1 (stereo partly specified)
inactive: outcome [1] | outcome [6] | Potency [7] | Potency [8]
active: Potency [2] 19 µM | Potency [3] 26.8 µM | Potency [4] 5.35 µM | Potency [5] 16.9 µM | Potency [9] 19 µM

CCN1CCN(c2cc3c(cc2F)c(=O)c(C(=O)O)cn3C2CC2)CC1
inactive: outcome [1] | Potency [2] | Potency [3] | Potency [4] | Potency [5] | outcome [6] | Potency [7] | Potency [8] | Potency [9] | Potency [10]

CC(C)(O)C(=O)c1ccc(OCCO)cc1
inactive: outcome [1] | Potency [2] | Potency [3] | Potency [4] | Potency [5] | outcome [6] | Potency [7] | Potency [8] | Potency [9]

CC(O)CN(CCCN(C)C)CCCN(C)C (stereo unspecified)
inactive: outcome [1] | Potency [2] | Potency [3] | Potency [4] | Potency [5] | outcome [6] | Potency [7] | Potency [8] | Potency [9] | Potency [10]

C=CCOc1nc(OCC=C)nc(OCC=C)n1
inactive: outcome [1] | Potency [2] | Potency [3] | Potency [4] | Potency [5] | outcome [6] | Potency [7] | Potency [8] | Potency [9] | Potency [10]

CC(C)(O)c1ccccc1
inactive: outcome [1] | Potency [2] | Potency [3] | Potency [4] | Potency [5] | outcome [6] | Potency [7] | Potency [8] | Potency [9] | Potency [10]

C1COCCO1
inactive: outcome [1] | Potency [2] | Potency [3] | Potency [4] | Potency [5] | outcome [6] | Potency [7] | Potency [8] | Potency [9] | Potency [10]

Cc1c(F)cc2c(=O)c(C(=O)O)cn3c2c1CCC3C (stereo unspecified)
inactive: outcome [1] | Potency [2] | Potency [3] | Potency [4] | Potency [5] | outcome [6] | Potency [7] | Potency [8] | Potency [9] | Potency [10]

FC(F)(F)C(F)(F)C(F)(F)C(F)(F)C(F)(F)C(F)(F)C(F)(F)C(F)(F)C(F)(F)C(F)(F)F
inactive: activity change, negative = cytotoxicity [1] -21.9% [at 6.97 µM] | cytotoxicity increase [2] -14.9% [at 6.97 µM] | cytotoxicity [3] 4.39% [at 6.97 µM] | cytotoxicity increase [4] 1.61% [at 6.97 µM] | cytotoxicity increase [5] 4.13% [at 6.97 µM] | activity change, negative = cytotoxic [6] 3.86% [at 6.97 µM] | activity change, negative = cytotoxicity [7] -12.9% [at 6.97 µM] | activity change, negative = cytotoxicity [8] -20.1% [at 6.97 µM] | activity change [9] -9% [at 6.97 µM, hits give high values] | activity change, negative = cytotoxicity [10] 12.4% [at 6.97 µM]

COC(C(=O)O)c1ccccc1 (stereo unspecified)
inactive: outcome [1] | Potency [2] | Potency [3] | Potency [4] | Potency [5] | outcome [6] | Potency [7] | Potency [8] | Potency [9] | Potency [10]

CCCc1ccccc1O
inactive: outcome [1] | Potency [2] | Potency [3] | Potency [4] | Potency [5] | outcome [6] | Potency [7] | Potency [8] | Potency [9]

O=C1CC2(CCCC2)CC(=O)N1
inactive: outcome [1] | Potency [2] | Potency [3] | Potency [4] | Potency [5] | outcome [6] | Potency [7] | Potency [8] | Potency [9] | Potency [10]

CC(C)CCCC(C)NCCC(C)C (stereo unspecified)
inactive: outcome [1] | Potency [2] | Potency [3] | Potency [4] | Potency [5] | outcome [6] | Potency [7] | Potency [8] | Potency [9] | Potency [10]

COc1ccc(NC(C)=O)cc1
inactive: outcome [1] | Potency [2] | Potency [3] | Potency [4] | Potency [5] | outcome [6] | Potency [7] | Potency [8] | Potency [9] | Potency [10]

CC(C)COC(=O)c1ccccc1O
inactive: outcome [1] | Potency [2] | Potency [3] | Potency [4] | Potency [5] | outcome [6] | Potency [7] | Potency [8] | Potency [9]

O=[N+]([O-])c1ccc(CCO)cc1
inactive: outcome [1] | Potency [2] | Potency [3] | Potency [4] | Potency [5] | outcome [6] | Potency [7] | Potency [8] | Potency [9]

O=Cc1ccccc1[N+](=O)[O-]
inactive: outcome [1] | Potency [2] | Potency [3] | Potency [4] | Potency [5] | outcome [6] | Potency [7] | Potency [8] | Potency [9] | Potency [10]

CC(C)(C)CC(C)(C)N
inactive: outcome [1] | Potency [2] | Potency [3] | Potency [4] | Potency [5] | outcome [6] | Potency [7] | Potency [8] | Potency [9] | Potency [10]

CCCCCCOC(=O)CC(CC(=O)OCCCCCC)(OC(=O)CCC)C(=O)OCCCCCC
inactive: outcome [1] | Potency [2] | Potency [3] | Potency [4] | Potency [5] | outcome [6] | Potency [7] | Potency [8] | Potency [9] | Potency [10]

CN(C)N=Nc1ccccc1
inactive: outcome [1] | Potency [2] | Potency [3] | Potency [4] | Potency [5] | outcome [6] | Potency [7] | Potency [8] | Potency [9]

CSc1nc(NC2CC2)nc(NC(C)(C)C)n1
active: Potency [7] 21.9 µM | Potency [8] 19.5 µM
inactive: outcome [1] | Potency [2] | Potency [3] | Potency [4] | Potency [5] | outcome [6] | Potency [9] | Potency [10]

CN(C)C(=O)Nc1ccccc1
inactive: outcome [1] | Potency [2] | Potency [3] | Potency [4] | Potency [5] | outcome [6] | Potency [7] | Potency [8] | Potency [9] | Potency [10]

O=C1OC(=O)c2cc([N+](=O)[O-])ccc21
inactive: outcome [1] | Potency [2] | Potency [3] | Potency [4] | Potency [5] | outcome [6] | Potency [7] | Potency [8] | Potency [9] | Potency [10]

CC(C)[C@H](N)C(=O)OCCOCn1cnc2c(=O)[nH]c(N)nc21
inactive: outcome [1] | Potency [2] | Potency [3] | Potency [4] | Potency [5] | outcome [6] | Potency [7] | Potency [8] | Potency [9] | Potency [10]

Cc1ccc(N)cc1[N+](=O)[O-]
inactive: outcome [1] | Potency [2] | Potency [3] | Potency [4] | Potency [5] | outcome [6] | Potency [7] | Potency [8] | Potency [9] | Potency [10]

CCCCCCC(CCCCCCCCCCC(=O)OCC(COC(C)=O)OC(C)=O)OC(C)=O (stereo unspecified)
inactive: outcome [1] | Potency [2] | Potency [3] | Potency [4] | Potency [5] | outcome [6] | Potency [7] | Potency [8] | Potency [9] | Potency [10]

N#CC1(O)CCCCC1
inactive: outcome [1] | Potency [2] | Potency [3] | Potency [4] | Potency [5] | outcome [6] | Potency [7] | Potency [8] | Potency [9] | Potency [10]

C=CC(=O)N1CCOCC1
inactive: outcome [1] | Potency [2] | Potency [3] | Potency [4] | Potency [5] | outcome [6] | Potency [7] | Potency [8] | Potency [9] | Potency [10]

Cc1cc(C)cc(OCC2CNC(=O)O2)c1 (stereo unspecified)
inactive: outcome [1] | Potency [2] | Potency [3] | Potency [4] | Potency [5] | outcome [6] | Potency [7] | Potency [8] | Potency [9] | Potency [10]

CCCOCC(C)OCC(C)O (stereo unspecified)
inactive: outcome [1] | Potency [2] | Potency [3] | Potency [4] | Potency [5] | outcome [6] | Potency [7] | Potency [8] | Potency [9] | Potency [10]
